Screening data from PubChem BioAssay.
Compounds with a hit are over-represented: about 2.9% of the library has one in this group of screens.
ADAM17 inh: inhibits human ADAM17; P78536; AID 720648; 370,000 tested, 0.83% active; recombinant ADAM17, EDANS/DABCYL FRET peptide cleavage; inhibition, % at 6.95 µM;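 active = inhibition above the mean of compounds lying between control limits plus 3 SD, set per campaign, cut at about 8.5% in these data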;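 note: 0% = DMSO-only wells as the low control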
KLK7 zymogen act: activates the human kallikrein-7 zymogen. activation, % at 7 µM. P49862. 370,000 tested, 0.9% active. AID 652039. purified proKLK7, EDANS-DABCYL substrate fluorescence; 100% is mature enzyme control, 0% vehicle;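 active = activation above the mean of all tested compounds plus 3 SD, computed per campaign excluding outliers beyond control limits, cut at about 13% in these data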
Target sequence (P49862 whole entry, looked up): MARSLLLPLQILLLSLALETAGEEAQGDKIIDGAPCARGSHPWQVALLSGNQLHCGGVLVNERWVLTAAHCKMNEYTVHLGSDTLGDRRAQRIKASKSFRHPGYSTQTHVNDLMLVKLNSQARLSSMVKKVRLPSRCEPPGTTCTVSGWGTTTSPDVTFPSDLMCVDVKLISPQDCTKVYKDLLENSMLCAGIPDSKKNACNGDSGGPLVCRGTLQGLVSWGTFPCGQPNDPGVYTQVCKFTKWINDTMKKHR
ADAM10 inh: ADAM10 inhibition, QFRET primary screen | O14672 | recombinant ADAM10, EDANS/DABCYL FRET peptide cleavage, 3 h | inhibition, % at 7 µM | 370,000 tested, 0.62% active | AID 720582;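 active = inhibition above a per-campaign cutoff equal to the mean of compounds falling between control-based bounds plus 3 SD, cut at about 20% in these data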;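 note: 0% = DMSO wells while the 100% control is not disclosed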
PLC-beta3 inh: blocks human PLC-beta3 enzyme activity. Purified PLC-beta3, fluorogenic substrate, fluorescence. inhibition, % at 12.2 µM. Q01970. 370,000 tested, 0.18% active; in the data active = inhibition above about 11%;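 note: 0% = median of compound wells on plate and 100% = full blocker control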
PLC-gamma1 inh: blocks human PLC-gamma1 enzyme activity. purified PLC-gamma1, fluorogenic substrate, fluorescence. inhibition, % at 12.2 µM. 370,000 tested, 0.84% active; in the data active = inhibition above about 9.5%
ADAM10 confirm: human ADAM10 inhibition, confirmation; 2,100 tested, 1% active; inhibition, % at 6.95 µM; shares compounds with ADAM10 inh; ADAM10 QFRET peptide cleavage, EDANS fluorescence; AID 743208;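 active = inhibition above about 20% chosen separately for each screening run, limit read from the data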;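 note: 0% = DMSO wells and 100% = marimastat wells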
ADAM17 counter: counter-screen for ADAM10 exosite inhibitors: inhibitors of human ADAM17; 2,100 tested, 0.5% active; inhibition, % at 6.95 µM; ADAM17 QFRET peptide cleavage, EDANS fluorescence; AID 743214; shares compounds with ADAM10 inh;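 active = mean triplicate inhibition above the solvent-only control wells' mean plus 3 SD, cut at about 12% in these data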;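 note: 0% = DMSO wells and 100% = marimastat wells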
Numbers without * were called inactive; i = inactive; / = no result given.

SMILES | ADAM17 inh | KLK7 zymogen act | ADAM10 inh | PLC-beta3 inh | PLC-gamma1 inh | ADAM10 confirm | ADAM17 counter
OCCCn1c(CCNc2nc(-c3ccc(F)cc3)cs2)nc2cc(C(F)(F)F)ccc21 | 6.5 | 0.0 | 21.2* | 0.9 | 2.2 | 5.1 | 0.9
COc1ccccc1-c1ccc([C@@H]2C[C@H]3[C@H](CON3C)CN2CC2CCCCC2)cc1 | 6.8 | 0.8 | 1.6 | 6.4 | 5.2 | / | /
C=C1CCCC2OC(CC3=CC4/C(C)=C/CC(C)CC(/C=C(\C)C(O)C5CC(O)C(O)C(CCC(O)/C=C/C(C)=C/CCC6=NCCC(C3)C64C)O5)OC(=O)CC3OC(C(O)C1)C(O)C3O)CC(O)C2O (stereo not drawn) | -4.7 | -0.2 | -27.3 | -8.1 | -8.6 | / | /
O=C(Nc1cccc(C(F)(F)F)c1)C1Cc2c(-c3ccccc3)ccnc2O1 (stereo not drawn) | 6.5 | 0.0 | 21.7* | 0.6 | 5.7 | 4.8 | 1.3
CC(=O)c1ccc(OCCCC(=O)Nc2ccc(C)c(S(=O)(=O)N3CCCCC3)c2)cc1 | -4.2 | -0.5 | -8.5 | -4.5 | -2.3 | / | /
CN(Cc1ccccc1)C(=O)OCc1cn(Cc2cccc(F)c2F)nn1 | -0.4 | 0.8 | -3.6 | 0.8 | -1.9 | / | /
Cc1cnn(CCC(=O)NNC(=S)Nc2ccc(F)cc2)c1 | 7.1 | 0.0 | 20.1* | 1.0 | 3.9 | 1.2 | 1.7
Cc1cc(N2CCCC2)ccc1/C=C1\NC(=S)N(C)C1=O | 3.6 | -0.4 | 24.6* | -33.7 | -28.3 | 1.5 | -0.2
COc1cc(/C=N/OCC(=O)Nc2ccc(OC(F)F)cc2)ccc1OCc1ccccc1 | 1.5 | -4.5 | 23.1* | -10.3 | -8.8 | 11.2 | 3.9
COc1ccc(-c2nn(-c3ccccc3)cc2C2CC(c3cccs3)=NN2C(=O)CCC(=O)O)cc1 (stereo not drawn) | -10.0 | -0.1 | -17.9 | -2.9 | 1.7 | / | /
COc1ccc(C)cc1NS(=O)(=O)c1ccc(NC(=O)CN(c2cc([N+](=O)[O-])ccc2C)S(C)(=O)=O)cc1 | 9.1* | -0.8 | 23.4* | 4.6 | 1.9 | 5.0 | 1.3
O=C(CC1C=CCC1)OCCN1CCN(C2CN(Cc3cn(Cc4ccccc4Cl)nn3)S(=O)(=O)C2)CC1 (stereo not drawn) | -0.5 | -0.3 | 8.6 | 4.7 | 0.3 | / | /
Cc1cccc(-c2cccc3c4c([nH]c23)[C@@H]2C[C@H](N(C)C(=O)Nc3ccccc3C)[C@H]([C@H](C)O)C(=O)N2CC4)c1 | -8.6 | -0.3 | -31.3 | -17.0 | -17.6 | / | /
O=C(c1cc2cc([N+](=O)[O-])ccc2oc1=O)N1CCOCC1 | 3.1 | 0.0 | 8.8 | 3.7 | -0.9 | / | /
FC(F)(F)c1cc(CCN2C(=S)NC[C@@H]2Cc2ccccc2)cc(C(F)(F)F)c1 | 8.1 | 0.3 | 26.5* | -5.2 | -2.5 | 12.4 | 3.8
N#CCC[C@H]1CC[C@]2(CCCN(S(=O)(=O)c3ccccc3)C2)O1 | -2.8 | -0.1 | -20.4 | -0.8 | 3.7 | / | /
CC(=O)NN1C(=O)c2ccccc2NC1c1cccc([N+](=O)[O-])c1 (stereo not drawn) | -23.7 | 0.4 | -55.8 | -72.5 | -49.0 | / | /
CCSc1nc2c(c(=O)[nH]c(=O)n2C)n1C/C=C(/C)Cl | 3.4 | -0.2 | 19.9* | 4.5 | 5.4 | 1.4 | 0.1
C=CCCC(=O)N1C[C@H]2CCN(C)[C@H]2C[C@H]1c1ccccc1Br | -5.0 | 1.0 | -9.8 | 1.1 | 1.6 | / | /
O=C(O)c1nc(-c2ccccc2)n(-c2ccccc2)n1 | -0.6 | -0.1 | -1.5 | 5.6 | -1.5 | / | /
Cc1cc(Oc2ccccc2)nc(SCC(=O)Nc2ccccc2)n1 | 1.4 | -0.3 | -0.2 | 3.0 | -0.1 | / | /
COC(=O)[C@]12C[C@H](CC(=O)N3CCCCC3)C(=O)N(CCc3ccc(OC)c(OC)c3)C1=C[C@H](COCc1ccccc1)O[C@@H]2C | -2.4 | 0.8 | 58.3* | 2.2 | 2.1 | -0.7 | -0.4
CSc1nc2n(n1)C(c1ccccn1)C1=C(CC(C)(C)CC1=O)N2 (stereo not drawn) | -54.6 | -4.5 | -162.6 | -268.5 | -176.8 | / | /
CCCCCc1c(-c2cccc(OC)c2)ncn1CCc1ccccc1OC | 2.9 | 1.0 | 14.7 | -1.0 | 3.8 | / | /
CC(=O)c1c(C)[nH]c(C(=O)CN2C(=O)NC(C)(c3ccc(C)cc3)C2=O)c1C (stereo not drawn) | -3.3 | 0.7 | -1.5 | 6.2 | 2.9 | / | /
SMILES | ADAM17 inh | KLK7 zymogen act | ADAM10 inh | PLC-beta3 inh | PLC-gamma1 inh | ADAM10 confirm | ADAM17 counter
CC(C)C[C@H](NC1(C(=O)NC2CCCCC2)CCN(C(=O)OC(C)(C)C)CC1)C(=O)NCCc1c[nH]c2ccccc12 | 3.2 | / | 4.5 | 2.2 | 1.3 | / | /
Cc1ccccc1Cn1ccc(NC(=O)c2cnn3c2NC(c2ccccc2)CC3C(F)(F)F)n1 (stereo not drawn) | 5.3 | -0.3 | 20.5* | 5.3 | 6.0 | 3.6 | 0.9
COc1ccccc1NC(=O)Cc1csc(NC(=S)Nc2ccccc2)n1 | 3.4 | -0.6 | 20.6* | -2.4 | 0.0 | 6.4 | 1.8
O=C(Nc1ccc(Oc2ccc3ccccc3c2)cc1)c1ccco1 | 1.9 | 0.0 | 22.6* | 0.2 | 1.0 | 9.2 | 2.9
NNc1nc(-c2ccccc2)nc(-c2ccccc2)c1Br | 6.8 | -1.3 | 21.2* | -15.7 | 7.7 | 2.6 | 0.9
C=CCc1cccc(CNc2nc3ccccc3n2CC)c1O | 5.4 | -0.2 | 20.0* | -0.2 | 0.5 | 3.2 | 1.1
C=CCC[C@H](CCCCC)OC(=O)/C=C/[C@@H](O)[C@H](O)C[C@@H](O)CC=C | 7.4 | 0.4 | 20.9* | 1.9 | 2.8 | 0.3 | 0.3
COC(=O)[C@]12C[C@H](CC(=O)NCc3cccs3)C(=O)N(Cc3cccc4ccccc34)C1=C[C@H](C1CCCC1)O[C@@H]2C | 4.3 | 0.2 | 20.6* | 2.6 | 0.8 | 8.7 | 3.4
COCCNC(=O)c1c(N)n(-c2ccccc2)c2nc3ccccc3nc12 | -382.0 | -31.6 | i | i | -413.7 | / | /
Cc1ccc(NNC(=O)C(O)(c2cccc(C(F)(F)F)c2)c2cccc(C(F)(F)F)c2)cc1 | 6.7 | -0.4 | 25.6* | -40.2 | -8.2 | 1.5 | 0.4
N#CC1=C(N)NC(SCc2ccc(Br)cc2)=C(C#N)C12CCCCC2 | 7.9 | 0.3 | 25.4* | 0.0 | -0.7 | 8.8 | 2.0
CC(C)(C)c1ccc(C(=O)Nc2cc(Cl)c(Cl)cc2C(=O)O)cc1 | 2.1 | / | 20.2* | -5.2 | -0.1 | 2.6 | 0.3
CC(=O)c1c(C)nc2sc3c(=N)n(N)cnc3c2c1-c1ccc(Cl)cc1 | 0.9 | -0.7 | 20.8* | -14.9 | -9.2 | 2.5 | 0.7
